Data from the supplement of paper PMC10849652.
About 7,900 targets were measured; listed, in parts, are those with a hit and a random draw of the rest. About 0.6% of all pairs of compound and target were hits. A number with no mark means an inactive call.

Columns and labels:
Assay in all cases: log2 fold change, soluble protein after heating vs DMSO (PISA); higher = thermal stabilisation; K562 cells, 10 uM, 30 min; active = over 0.2 and 3.5 SD of the protein, either way, in both replicates (recomputed)
[1] = compound: CS(=O)(=O)c1ccc(-c2cnc(N)c(C(=O)Nc3ccccc3)n2)cc1
In short: (§1)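 Values are thermal stability changes relative to control samples and are taken from duplicates. They are stated as log2 fold changes. Before quantification by TMTpro 16plex LC-MS/MS with equalised channel sums, K562 cells at 2×10^6 cells/mL were treated with 10 μM compound for 30 min, heated in aliquots for 3 min across 48°C-58°C, pooled, extracted in PBS with 0.5% NP-40 at 4°C, and centrifuged at 21,000xg for 90 min to give the soluble supernatant.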

[2] = compound: C[C@@H](Oc1cc(-c2cnn(C3CCNCC3)c2)cnc1N)c1c(Cl)ccc(F)c1Cl [crizotinib]
In short: as §1

[3] = compound: C[C@@H]1COCCN1C2=NC(=NC(=C2)C3(CC3)S(=O)(=O)C)C4=C5C=CNC5=CC=C4
In short: as §1

[4] = compound: C[C@H](C1=CC=C(C=C1)C(=O)NC2=C3C=CNC3=NC=C2)N
In short: as §1

[5] = compound: C[C@H](Nc1ncnc2nc[nH]c12)c1cc2cccc(Cl)c2c(=O)n1-c1ccccc1 [duvelisib]
In short: as §1

[6] = compound: Cc1cc(Nc2cc(CN3CCOCC3)c3nc(C)c(Cc4ccc(Cl)cc4F)n3n2)n[nH]1 [gandotinib]
In short: as §1

[7] = compound: Cc1cc(Nc2cc(N3CCN(C)CC3)nc(Sc3ccc(NC(=O)C4CC4)cc3)n2)n[nH]1 [tozasertib]
In short: as §1

[8] = compound: Cc1cc(SCc2sc(-c3ccc(C(F)(F)F)cc3)nc2C)ccc1OCC(=O)O
In short: as §1

[9] = compound: Cc1ccc(-n2nc(C(C)(C)C)cc2NC(=O)Nc2ccc(OCCN3CCOCC3)c3ccccc23)cc1 [doramapimod]
In short: as §1

[10] = compound: Cc1ccc(C(=O)N(CCCN)[C@@H](c2nc3cc(Cl)ccc3c(=O)n2Cc2ccccc2)C(C)C)cc1 [ispinesib]
In short: as §1

[11] = compound: Cc1ccc(NC(=O)c2ccc(CN3CC[C@H](N(C)C)C3)c(C(F)(F)F)c2)cc1Nc1nccc(-c2cncnc2)n1 [bafetinib]
In short: as §1

[12] = compound: Cc1cccc(CC(=O)N2CCc3c2ccc(-c2cn(C)c4ncnc(N)c24)c3F)n1
In short: as §1

[13] = compound: Cc1cn(-c2cc(NC(=O)c3ccc(C)c(Nc4nccc(-c5cccnc5)n4)c3)cc(C(F)(F)F)c2)cn1 [nilotinib]
In short: as §1

[14] = compound: Cc1nc(Nc2n[nH]c3c2CN(C(=O)N[C@H](CN(C)C)c2ccccc2)C3(C)C)c2sccc2n1
In short: as §1

[15] = compound: Cc1nc(Nc2ncc(C(=O)Nc3c(C)cccc3Cl)s2)cc(N2CCN(CCO)CC2)n1 [dasatinib]
In short: as §1

[16] = compound: Cc1ncc(-c2ccnc(Nc3ccc(S(C)(=O)=O)cc3)n2)n1C(C)C
In short: as §1

[17] = compound: Cn1cc(-c2ccc3c(c2)CCN3C(=O)Cc2cccc(C(F)(F)F)c2)c2c(N)ncnc21
In short: as §1

[18] = compound: Cn1cc(-c2ccc3nnc(C(F)(F)c4ccc5ncccc5c4)n3n2)cn1
In short: as §1

[19] = compound: Cn1cncc1[C@@](N)(c1ccc(Cl)cc1)c1ccc2c(c1)c(-c1cccc(Cl)c1)cc(=O)n2C [tipifarnib]
In short: as §1

[20] = compound: FC(F)(F)c1ccc(/C=C/c2nc(COc3ccc(CCCCn4ccnn4)cc3)co2)cc1 [mubritinib]
In short: as §1

UniProt O75477, sequence (O75477 whole entry, looked up): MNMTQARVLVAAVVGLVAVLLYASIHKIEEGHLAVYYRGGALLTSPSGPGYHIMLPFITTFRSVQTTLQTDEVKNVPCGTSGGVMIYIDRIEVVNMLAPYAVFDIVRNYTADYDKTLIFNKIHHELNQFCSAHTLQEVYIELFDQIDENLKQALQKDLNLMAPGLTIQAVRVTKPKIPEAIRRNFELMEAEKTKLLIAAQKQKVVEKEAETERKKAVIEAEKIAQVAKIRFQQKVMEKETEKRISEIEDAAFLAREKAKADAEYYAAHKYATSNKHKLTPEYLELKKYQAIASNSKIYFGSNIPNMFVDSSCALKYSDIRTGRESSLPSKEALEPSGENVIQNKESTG
UniProt O60911, sequence (O60911 whole entry, looked up): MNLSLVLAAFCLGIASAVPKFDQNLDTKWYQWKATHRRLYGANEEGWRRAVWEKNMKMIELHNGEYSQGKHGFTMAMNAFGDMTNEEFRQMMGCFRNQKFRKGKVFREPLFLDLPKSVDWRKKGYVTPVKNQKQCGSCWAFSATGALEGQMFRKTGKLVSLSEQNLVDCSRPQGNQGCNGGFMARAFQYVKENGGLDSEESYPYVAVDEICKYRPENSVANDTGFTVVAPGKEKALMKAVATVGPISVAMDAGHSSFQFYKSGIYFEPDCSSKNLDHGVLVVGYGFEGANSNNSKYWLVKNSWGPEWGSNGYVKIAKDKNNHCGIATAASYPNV
UniProt P00374, sequence (P00374 whole entry, looked up): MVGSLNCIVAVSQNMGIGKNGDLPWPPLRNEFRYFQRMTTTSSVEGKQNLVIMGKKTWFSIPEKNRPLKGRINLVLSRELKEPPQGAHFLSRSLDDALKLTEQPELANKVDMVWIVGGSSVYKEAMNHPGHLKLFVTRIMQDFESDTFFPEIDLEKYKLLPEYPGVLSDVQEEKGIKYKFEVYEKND
UniProt Q9Y485, sequence (Q9Y485 whole entry, looked up): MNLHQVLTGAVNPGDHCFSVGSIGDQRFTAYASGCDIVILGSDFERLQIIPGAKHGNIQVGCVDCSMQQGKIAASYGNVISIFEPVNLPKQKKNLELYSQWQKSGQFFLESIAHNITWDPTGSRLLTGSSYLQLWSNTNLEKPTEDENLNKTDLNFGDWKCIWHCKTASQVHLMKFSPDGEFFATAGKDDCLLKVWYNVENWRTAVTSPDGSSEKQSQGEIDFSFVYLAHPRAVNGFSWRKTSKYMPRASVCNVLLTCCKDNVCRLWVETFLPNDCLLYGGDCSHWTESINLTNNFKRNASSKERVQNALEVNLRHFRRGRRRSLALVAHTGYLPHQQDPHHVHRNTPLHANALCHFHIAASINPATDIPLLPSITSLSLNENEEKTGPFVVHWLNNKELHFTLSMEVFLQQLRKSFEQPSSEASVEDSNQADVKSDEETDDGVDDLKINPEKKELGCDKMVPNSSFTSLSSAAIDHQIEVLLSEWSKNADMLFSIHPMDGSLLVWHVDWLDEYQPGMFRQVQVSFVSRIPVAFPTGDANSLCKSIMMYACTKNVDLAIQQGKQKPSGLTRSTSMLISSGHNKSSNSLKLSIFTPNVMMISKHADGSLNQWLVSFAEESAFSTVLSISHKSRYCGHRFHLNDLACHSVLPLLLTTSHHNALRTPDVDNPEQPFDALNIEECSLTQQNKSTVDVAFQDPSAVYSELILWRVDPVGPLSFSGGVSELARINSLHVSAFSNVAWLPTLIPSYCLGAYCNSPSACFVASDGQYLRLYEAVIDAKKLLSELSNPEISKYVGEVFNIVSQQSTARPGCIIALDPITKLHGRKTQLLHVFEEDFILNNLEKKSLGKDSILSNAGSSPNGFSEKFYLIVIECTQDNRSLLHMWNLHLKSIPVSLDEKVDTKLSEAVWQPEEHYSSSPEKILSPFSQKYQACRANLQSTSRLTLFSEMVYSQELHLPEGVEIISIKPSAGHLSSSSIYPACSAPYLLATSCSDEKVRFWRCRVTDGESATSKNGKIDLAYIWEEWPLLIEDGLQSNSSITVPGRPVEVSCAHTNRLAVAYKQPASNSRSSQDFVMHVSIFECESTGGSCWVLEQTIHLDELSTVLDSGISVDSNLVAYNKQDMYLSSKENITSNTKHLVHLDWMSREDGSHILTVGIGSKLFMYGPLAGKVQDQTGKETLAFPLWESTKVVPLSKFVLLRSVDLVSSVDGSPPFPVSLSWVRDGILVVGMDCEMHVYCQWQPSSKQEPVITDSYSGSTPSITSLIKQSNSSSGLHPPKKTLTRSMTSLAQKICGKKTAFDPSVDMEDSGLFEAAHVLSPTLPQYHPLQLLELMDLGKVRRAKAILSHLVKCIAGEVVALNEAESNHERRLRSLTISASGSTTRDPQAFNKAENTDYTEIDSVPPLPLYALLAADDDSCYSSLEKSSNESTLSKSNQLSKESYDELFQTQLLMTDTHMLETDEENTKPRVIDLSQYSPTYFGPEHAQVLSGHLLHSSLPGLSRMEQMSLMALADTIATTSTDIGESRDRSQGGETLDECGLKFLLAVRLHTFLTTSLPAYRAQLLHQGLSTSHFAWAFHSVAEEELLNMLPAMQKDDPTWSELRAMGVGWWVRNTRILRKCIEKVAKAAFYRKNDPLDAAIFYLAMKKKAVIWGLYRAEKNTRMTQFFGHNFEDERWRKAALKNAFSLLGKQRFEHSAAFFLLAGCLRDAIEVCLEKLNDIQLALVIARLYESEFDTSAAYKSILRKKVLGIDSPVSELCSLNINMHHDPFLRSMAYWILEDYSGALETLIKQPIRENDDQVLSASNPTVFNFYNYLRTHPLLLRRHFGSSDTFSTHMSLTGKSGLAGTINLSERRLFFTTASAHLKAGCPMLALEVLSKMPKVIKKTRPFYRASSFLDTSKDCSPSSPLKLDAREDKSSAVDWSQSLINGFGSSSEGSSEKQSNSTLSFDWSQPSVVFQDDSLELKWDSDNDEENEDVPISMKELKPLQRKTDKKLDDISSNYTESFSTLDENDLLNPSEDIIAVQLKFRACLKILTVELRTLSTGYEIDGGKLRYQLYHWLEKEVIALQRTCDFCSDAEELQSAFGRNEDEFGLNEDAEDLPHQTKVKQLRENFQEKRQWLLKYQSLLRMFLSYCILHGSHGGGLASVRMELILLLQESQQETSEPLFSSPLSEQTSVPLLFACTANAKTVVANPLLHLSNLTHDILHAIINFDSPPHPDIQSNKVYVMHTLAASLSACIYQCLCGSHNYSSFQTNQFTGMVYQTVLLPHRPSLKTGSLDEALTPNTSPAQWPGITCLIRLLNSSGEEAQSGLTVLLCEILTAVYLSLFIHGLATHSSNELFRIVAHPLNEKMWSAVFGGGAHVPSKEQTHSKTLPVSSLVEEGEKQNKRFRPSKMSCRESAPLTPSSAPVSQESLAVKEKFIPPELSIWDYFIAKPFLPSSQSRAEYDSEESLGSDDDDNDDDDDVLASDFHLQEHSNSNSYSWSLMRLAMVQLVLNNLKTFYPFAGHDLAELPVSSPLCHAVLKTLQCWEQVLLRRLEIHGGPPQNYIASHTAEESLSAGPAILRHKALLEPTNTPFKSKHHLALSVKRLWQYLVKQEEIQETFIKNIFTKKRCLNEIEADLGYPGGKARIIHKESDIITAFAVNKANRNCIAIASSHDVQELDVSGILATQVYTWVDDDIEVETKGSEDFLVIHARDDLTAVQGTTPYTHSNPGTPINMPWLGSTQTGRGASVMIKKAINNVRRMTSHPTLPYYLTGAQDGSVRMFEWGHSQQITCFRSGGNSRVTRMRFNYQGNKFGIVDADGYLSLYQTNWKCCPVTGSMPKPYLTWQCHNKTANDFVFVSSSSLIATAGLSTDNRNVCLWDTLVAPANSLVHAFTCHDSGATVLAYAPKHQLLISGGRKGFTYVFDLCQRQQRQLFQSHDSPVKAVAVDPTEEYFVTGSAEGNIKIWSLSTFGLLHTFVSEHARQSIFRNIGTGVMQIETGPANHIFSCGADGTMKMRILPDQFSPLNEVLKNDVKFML
UniProt Q16531, sequence (Q16531 whole entry, looked up): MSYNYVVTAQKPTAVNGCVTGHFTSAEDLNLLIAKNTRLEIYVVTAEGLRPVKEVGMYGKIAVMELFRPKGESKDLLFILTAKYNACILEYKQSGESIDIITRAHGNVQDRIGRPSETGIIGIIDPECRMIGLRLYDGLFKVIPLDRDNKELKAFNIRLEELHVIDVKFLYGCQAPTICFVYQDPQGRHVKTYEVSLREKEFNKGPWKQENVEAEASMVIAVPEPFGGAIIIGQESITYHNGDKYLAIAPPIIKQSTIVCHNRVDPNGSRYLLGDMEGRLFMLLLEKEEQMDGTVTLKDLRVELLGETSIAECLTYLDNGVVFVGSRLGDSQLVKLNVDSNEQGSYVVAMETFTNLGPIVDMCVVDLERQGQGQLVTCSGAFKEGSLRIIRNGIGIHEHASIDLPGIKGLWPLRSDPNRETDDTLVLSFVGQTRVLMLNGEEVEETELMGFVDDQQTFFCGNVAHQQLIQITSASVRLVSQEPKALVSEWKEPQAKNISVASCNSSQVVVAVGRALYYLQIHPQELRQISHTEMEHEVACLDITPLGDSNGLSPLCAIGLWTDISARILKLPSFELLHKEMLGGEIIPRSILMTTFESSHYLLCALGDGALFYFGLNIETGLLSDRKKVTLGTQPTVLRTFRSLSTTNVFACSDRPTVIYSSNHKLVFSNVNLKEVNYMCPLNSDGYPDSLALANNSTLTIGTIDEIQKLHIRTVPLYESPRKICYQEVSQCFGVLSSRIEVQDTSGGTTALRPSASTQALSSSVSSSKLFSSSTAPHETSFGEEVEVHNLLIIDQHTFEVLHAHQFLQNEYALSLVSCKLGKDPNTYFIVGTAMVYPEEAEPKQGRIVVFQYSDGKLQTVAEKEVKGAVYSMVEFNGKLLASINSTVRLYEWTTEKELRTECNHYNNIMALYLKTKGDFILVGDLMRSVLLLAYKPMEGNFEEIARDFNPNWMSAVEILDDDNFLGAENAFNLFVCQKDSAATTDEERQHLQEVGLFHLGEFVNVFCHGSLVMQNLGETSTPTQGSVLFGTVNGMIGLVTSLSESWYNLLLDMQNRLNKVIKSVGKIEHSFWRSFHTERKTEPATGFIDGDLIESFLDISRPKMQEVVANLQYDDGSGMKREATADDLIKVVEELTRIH

Target	log2 fold change [1]	log2 fold change [2]	log2 fold change [3]	log2 fold change [4]	log2 fold change [5]	log2 fold change [6]	log2 fold change [7]	log2 fold change [8]	log2 fold change [9]	log2 fold change [10]	log2 fold change [11]	log2 fold change [12]	log2 fold change [13]	log2 fold change [14]	log2 fold change [15]	log2 fold change [16]	log2 fold change [17]	log2 fold change [18]	log2 fold change [19]	log2 fold change [20]
DHFR (UniProt P00374)	-0.009	0.956 (active)	-0.015	0.239	0.604 (active)	-0.194	-0.151	0.048	0.179	-0.207	0.191	0.026	0.185	-0.022	-0.187	0.076	0	0.182	0.177	-0.225
DDB1 (UniProt Q16531)	0.005	0.033	0.026	-0.039	0.02	-0.028	-0.013	-0.037	-0.033	0.009	-0.019	-0.025	-0.004	0.027	0.046	-0.016	0.011	-0.001	-0.014	0.023
DNTTIP2 (UniProt Q5QJE6)	0.012	-0.028	-0.051	0.268	-0.26	0.107	-0.037	0.052	0.129	-0.093	0.148	-0.05	0.064	-0.02	0.148	-0.29	-0.104	-0.035	0.256	-0.074
DNAAF2 (UniProt Q9NVR5)	0.018	-0.015	-0.067	0.003	0.019	-0.182	0.02	-0.034	0.042	0.032	-0.075	0.057	0.023	0.002	-0.049	0	-0.037	0.036	0.004	0.026
ERLIN1 (UniProt O75477)	0.012	-0.039	-0.038	0.099	-0.021	-0.04	0.025	0.148	0.057	-0.27 (active)	0.041	0.094	-0.153	0.032	-0.031	0.004	-0.11	0.002	0.026	-0.053
DCTN1 isoform 4 (UniProt Q14203)	-0.013	-0.112	0.015	0.131	-0.045	0.016	0.037	0.111	0.088	-0.141	0.057	0.037	-0.052	-0.052	-0.256	-0.018	0.003	-0.015	-0.054	0.038
EFL1 (UniProt Q7Z2Z2)	0.02	-0.055	0.074	0.016	0.002	-0.056	-0.009	0.029	-0.013	-0.018	-0.043	-0.014	-0.147	-0.052	-0.077	0.003	0.021	0.028	-0.026	-0.109
CTSZ (UniProt Q9UBR2)	-0.001	-0.007	0.021	-0.033	-0.037	0.03	-0.015	-0.037	0.05	-0.481 (active)	-1.01 (active)	-0.027	0.028	-0.146	0.054	-0.022	0.058	0.022	0.052	0.033
EXOC7 (UniProt Q9UPT5)	-0.062	-0.25	-0.028	0.034	0.027	-0.122	0.027	0.05	-0.029	-0.346 (active)	-0.026	0.014	-0.046	-0.139	-0.234	-0.035	0.002	0	-0.089	-0.011
DNAH11 (UniProt Q96DT5)	-0.054	0.071	0.062	0.695 (active)	0.073	0.104	-0.165	-0.069	0.037	-0.125	0.097	-0.396	0.101	0.015	-0.036	0.072	-0.441	0.126	0.344	-0.276
DMXL1 (UniProt Q9Y485)	-0.012	-0.092	0.002	0.048	-0.011	-0.013	-0.03	0	0.047	-0.217	-0.14	-0.034	-0.002	0.018	-0.099	-0.012	0.021	0.021	-0.035	-0.053
DHX40 (UniProt Q8IX18)	0.018	-0.109	-0.003	0.03	0.005	-0.079	-0.089	0.01	0.065	-0.215	-0.033	0.038	-0.052	-0.289 (active)	-0.229	0.118	0.103	0.035	0.017	0.084
CTSV (UniProt O60911)	0.073	-1.59 (active)	0.099	-0.01	-0.039	-0.334	-0.031	-0.04	-0.005	-0.453 (active)	-0.696 (active)	-0.24	0.036	0.142	0.061	-0.056	0.016	-0.002	0.026	-0.009
ELOVL1 (UniProt Q9BW60)	0.082	-0.182	-0.065	-0.14	0.124	-0.206	-0.003	0.078	-0.082	-0.297	-0.245	0.12	-0.126	0.024	-0.041	-0.011	0.139	-0.097	-0.093	0.011
DUS3L (UniProt Q96G46)	-0.015	0.112	0.019	-0.075	-0.005	-0.027	0.043	0.022	0.033	0	-0.041	-0.02	-0.073	-0.059	-0.005	0.021	-0.064	-0.017	0.053	-0.115
DHRS1 (UniProt Q96LJ7)	0.009	0.248	0.089	-0.028	0.438	0.297	0.009	0.571	0.557	0.247	0.352	0.316	0.638	-0.076	0.02	-0.14	1.1 (active)	-0.106	0.717	0.178
